FMDV antiviral – High Throughput Screening for Foot and Mouth Disease Virus Antivirals; FMDV antiviral cell-based qHTS; Potency, µM (series often up to 57.9 µM), for the others: at the highest dose activity change, negative = inhibition, actives largely listed as inhibitors; 410,000 tested, 1.2% active; AID 1159524, 2015; calls by dose curve; tested in HEK293T cells; also: read-out not given here; potency is read from the fitted curve at half-maximal effect; nearly all actives have a fitted effect of over 45% in size
Vaccinia Venus – qHTS for Stage-Specific Inhibitors of Vaccinia Orthopoxvirus: Venus Reporter Primary qHTS; Vaccinia virus Venus reporter expression, fluorescence; Potency, µM (highest dose often 36.5 µM), inactives show at the top dose activity change, negative = inhibition, hits mostly inhibitors; 330,000 tested, 0.46% active; calls by dose curve; tested in A549 cells; also: potency is read from the fitted curve at half-maximal effect; nearly all actives have a fitted effect of over 30% in size
HCMV inh – qHTS Assay for inhibitors of the human cytomegalovirus (HCMV) | HFF cells, HCMV-luciferase reporter, 72 h; active compounds read low | activity change, negative = inhibition, % at 57.5 µM | 410,000 tested, 4.5% active | AID 1259415, 2018; in the data active = activity change below about -60%; inconclusive = no clear call, values can overlap the other calls; inactive = above about -39%
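HFF cells seeded 16 h at 37C, treated with compounds, infected with luciferase-reporter HCMV at MOI 1 PFU/cell; luciferase read at 72 h post infection, normalized to buffer-only and Salinomycin controls.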
HCV inhibitor – qHTS Assay for Inhibitors of Hepatitis C Virus (HCV); AID 651820, 2012; 340,000 tested, 3.4% active; Huh7.5.1 HCVcc-Cre infection, luciferase reporter, 44 h; Potency, µM (doses to about 41.8 µM), for the others: at the top dose activity change, negative = inhibition, hits mostly inhibitors; active = well fitted inhibition curve with a large enough effect; inconclusive = small, poorly fitted or top-dose-only effect, or another doubt; inactive = no such curve, though single readings can be large or run the other way; also: potency is read from the fitted curve at half-maximal effect
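Antiviral activity was scored by luciferase reporter output from cells infected with HCVcc-Cre (~0.5 moi) in presence of compound, 44 h infection period, cells seeded 1,000/well 4 h prior.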
VACV mCherry inh – qHTS for Stage-Specific Inhibitors of Vaccinia Orthopoxvirus: mCherry Reporter Primary qHTS; Vaccinia virus mCherry reporter infection, fluorescence; Potency, µM (top dose mostly 36.5 µM), for inactives: at the top dose activity change, negative = inhibition, actives largely listed as inhibitors; 310,000 tested, 0.63% active; AID 720579, 2013; calls by dose curve; tested in A549 cells; also: potency is read from the fitted curve at half-maximal effect; nearly all actives have a fitted effect of over 35% in size
The depositor's hits bear a star; i = inactive; ? = inconclusive; . = not tested or not shown. The list is not random: actives were taken first. Their share in the collection is about 7.3%. % is scaled to controls: 0 for no effect and ±100 for the full control effect.

SMILES	FMDV antiviral	Vaccinia Venus	HCMV inh	HCV inhibitor	VACV mCherry inh
C/C(=N\Nc1nc(N)cc(Cl)n1)c1ccc(F)cc1	55%	-14%	-6	?	-11%
COCOc1ccc(-c2ncc(OCCN3CCCC3=O)nc2NC(=O)c2cc3ccccc3s2)cc1	-13%	-10%	-101*	.	35%
CCn1c(CN2CCC(C)CC2)nc2cc(NC(=O)COc3ccc(Cl)c(C)c3)ccc21	18µM*	?	?	.	-24%
COc1ccc(NC(=O)C2Cc3c(-c4ccc(NC(C)=O)cc4)ccnc3O2)cc1OC (centres undefined)	-14%	3%	-36	.	i
CCOC(=O)c1c(C)[nH]c(-c2csc(N)n2)c1C	49%	-24%	-81*	?	?
Cc1ccc(NC(=O)C2CCN(S(=O)(=O)c3cccnc3)CC2)cc1C	-22%	.	10	3%	.
COc1ccc(N(C(=O)c2ccco2)C(C(=O)NC2CCCC2)c2cccs2)c(OC)c1 (centres undefined)	4%	3%	-11	-11%	i
COc1ccc(NS(=O)(=O)c2cccc(C(=O)NNC(=O)c3ccc(C)o3)c2)cc1	-17%	.	-32	-6%	.
COC(=O)CCCn1cc(CN2CC(N3CCN(C4CCN(C)CC4)CC3)CS2(=O)=O)nn1 (centres undefined)	-6%	0%	-6	.	0%
Cc1cn2c(=O)cc(COC(=O)c3cccc(NC(=O)COc4ccccc4)c3)nc2s1	-13%	-15%	?	.	-23%
Cc1cc(C)c2c(n1)nn1c(C)c(CCC(=O)NCc3ccccc3Cl)c(C)nc21	10%	-9%	5	.	10%
COC(=O)[C@H](Cc1ccccc1)N1Cc2ccccc2Oc2cc(Br)ccc2S1(=O)=O	.	.	-32	.	.
CN1/C(=C\C=C2C(=O)NC(=S)NC2=O)C(C)(C)c2ccccc21	-18%	129%	-20	-23%	i
CC(=O)N1CCOc2ccc(S(=O)(=O)NCC3CCC(C(=O)NCCC(C)C)CC3)cc21 (centres undefined)	-15%	-5%	?	-27%	-14%
N/N=C/C(=N\Nc1ccc(Cl)cc1)C(=O)c1ccncc1	?	-20%	-27	22µM*	?
C/C(=N/NC(=O)c1ccc(C)s1)c1cccc(NC(=O)c2ccoc2C)c1	-17%	.	22	11µM*	.
CCCc1cc(C(=O)N2CCC(n3nccc3NC(=O)c3ccc(OC)cc3)CC2)no1	0%	.	65	-5%	.
COc1ccc(-c2noc(CCC(=O)NC3CCCC3)n2)cc1	-5%	5%	?	-11%	-14%
Cc1cccc(N(CC(O)Cn2c3ccccc3c3ccccc32)S(=O)(=O)c2ccc(F)cc2)c1 (centres undefined)	?	-16%	-107*	.	-14%
COc1ccccc1C1CN(Cc2cccc(O)c2)Cc2ccccc2O1 (centres undefined)	?	-24%	.	.	-26%
CN(CC(=O)O)c1ccc(/C=C2\C=Cc3ccccc32)cc1	.	-10%	.	.	-17%
O=C1OC(C(=O)Nc2cc(C(F)(F)F)ccc2Cl)Cc2ccccc21 (centres undefined)	-8%	-10%	-22	.	-7%
Cc1ccc(Nc2c3c(nc4ccccc24)CCC3)cc1F	?	?	?	.	10µM*
O=C(NCc1cccc(Cl)c1)c1cccc(OC2CCN(C(=O)C3CC3)CC2)c1	16µM*	-24%	-70*	?	?
CC(=O)NC(c1ccccc1)c1nc(-c2cccc(C#N)c2)cs1 (centres undefined)	-3%	5%	16	.	43%
SMILES	FMDV antiviral	Vaccinia Venus	HCMV inh	HCV inhibitor	VACV mCherry inh
CCc1ccc(NC(=S)NC2CC3CCCC(C2)N3Cc2cccs2)cc1 (centres undefined)	.	-24%	-31	7.9µM*	?
Cc1csc(=O)n1CCC(=O)OCC(=O)N(C)c1c(N)n(Cc2ccccc2)c(=O)[nH]c1=O	?	?	-34	.	?
CCN(CC(=O)Nc1ccc(NC(C)=O)cc1)C(=O)CN1C(=O)C2CCCCC2C1=O (centres undefined)	-17%	.	-9	22%	.
Cc1ccccc1Cn1cc(NS(=O)(=O)c2cn(C)nc2C)cn1	-15%	.	-60*	16%	.
COc1ccc(N2C(=O)CSC23C(=O)N(CC(=O)NCCc2ccccc2)c2ccccc23)cc1 (centres undefined)	-10%	0%	14	.	-7%
CCCCOc1ccccc1C1CC(=O)Nc2cc(C)c(C)cc21 (centres undefined)	?	?	-27	.	?

Screens: PubChem BioAssay, National Center for Advancing Translational Sciences (NCATS)
